# Results taken from PubChem BioAssay.
# Several values for one entry are separate records, joined by “and”; a condition that tells them apart may be missing. Equal values may be shown once. Records with an inconclusive call do not appear. Activity calls are given as the source filed them.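 Rule for the calls, unless noted: active = mean z-score across replicates of 1.96 or higher in either the MELAS or the Rieske mutant cell line; inactive = the rest.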
# Experiments:
# [1] = EMT-state selective cytotoxicity in co-culture – imaging, PC-3E GFP, TEM4-18 mCherry, primary screen (AID 1345086;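 active = compounds killing one labelled cell type while sparing the other, by normalised counts and ratio limits, not self-fluorescent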;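 for all read-outs here: cells exposed to compound for 72 h before imaging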;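 for red/green cell ratio (normalised): normalised mesenchymal count divided by normalised epithelial count so high means epithelial killing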); conditions: PC-3E GFP / TEM4-18 mCherry co-culture, imaging cell counts, at 1 µM; for red/green cell ratio (normalised): actives lie on both sides, counts scaled to control wells, 1 = unselective
# [2] = test system: Aerobactin synthetase IucA (Klebsiella pneumoniae); test: inhibition of K. pneumoniae IucA enzyme – biochemical, Tocris library, absorbance (AID 1345561; call rule not given here;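 note: 100% = enzyme without compound and 0% = no enzyme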); conditions: purified IucA enzyme assay, absorbance (OD) read-out; stronger effect = lower value;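 tested at 8 µM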
# [3] = MELAS cybrid and Rieske KO viability enhancers – cell-based, MELAS cybrids, Rieske KO mouse fibroblasts, CellTiter-Glo, primary screen (AID 1508586); conditions: low glucose;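 note: z relative to plate mean and SD of compound and empty wells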
# [4] = blockers of cellular phospholipid synthesis – cell-based, LOPAC library, screen 4, primary screen (AID 1347384; call rule not given here); conditions: animal cells, phospholipid biosynthesis inhibition screen; at 10 µM
# [5] = viability loss with induced miR-34 in A549 – imaging, A549 dox-inducible miR-34, nuclei and caspase counts, primary screen (AID 1347080;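 active = compounds whose cell count with miR-34 switched on is under 0.7 times the count with it off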); conditions: A549 miR-34 inducible, Hoechst nuclei count, 48 h
# [6] = viability loss in pontine glioma line – cell-based, SU-DIPG-XIII, MIPE4.0, CellTiter-Glo, qHTS, dose response (AID 1347061; cut-off not given, nearly all actives have AC50 up to about 37 µM;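 note: cells exposed to compound for 48 hours before readout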); conditions: CellTiter-Glo ATP luminescence
# [7] = viability loss in pontine glioma line – cell-based, JHH-DIPG-1, MIPE4.0, CellTiter-Glo, qHTS, dose response (AID 1347062; cut-off not given, nearly all actives have AC50 up to about 27 µM;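 for AC50: cells exposed to compound for two days before readout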); conditions: JHH-DIPG-1 viability, CellTiter-Glo ATP luminescence
# [8] = growth inhibition of DIPG cells – cell-based, MIPE4.0 library, CellTiter-Glo luminescence, qHTS (AID 1347066; cut-off not given, nearly all actives have AC50 up to about 30 µM;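 note: cells exposed to compound for 48 hours before readout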); conditions: SU-DIPG-VI viability, CellTiter-Glo ATP luminescence
# [9] = growth inhibition of DIPG cells – cell-based, MIPE5.0 library, qHTS (AID 1347068; cut-off not given, nearly all actives have IC50 up to about 30 µM;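 for IC50: cells exposed to compound for 48 hours before viability readout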); conditions: SU-DIPG-XXV viability
# [10] = viability loss in pontine glioma line – cell-based, SU-DIPG-XVII, MIPE5.0, CellTiter-Glo, qHTS, dose response (AID 1347060; cut-off not given, nearly all actives have AC50 up to about 26 µM;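 for AC50: cells exposed to compound for 48 hours before viability readout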); conditions: CellTiter-Glo ATP luminescence
# [11] = viability loss in pontine glioma line – cell-based, SU-DIPG-IV, MIPE4.0, CellTiter-Glo, qHTS, dose response (AID 1347063; cut-off not given, nearly all actives have AC50 up to about 30 µM;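 note: compound exposure lasted 48 hours before the viability readout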); conditions: CellTiter-Glo ATP luminescence
# [12] = viability loss in pontine glioma line – cell-based, SU-DIPG-XIII, MIPE5.0, CellTiter-Glo, qHTS, dose response (AID 1347064; cut-off not given, nearly all actives have AC50 up to about 23 µM;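 for AC50: cells exposed to compound for 48 hours before the viability read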); conditions: CellTiter-Glo ATP luminescence
# [13] = viability loss in pontine glioma line – cell-based, SU-DIPG-XXV, MIPE5.0, CellTiter-Glo, qHTS, dose response (AID 1347065; cut-off not given, nearly all actives have AC50 up to about 26 µM;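 note: cells exposed to compound for 48 hours before ATP readout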); conditions: CellTiter-Glo ATP luminescence
# [14] = JHH-DIPG-1 glioma cell viability, MIPE5.0 library, CellTiter-Glo luminescence, qHTS (AID 1347067; cut-off not given, nearly all actives have AC50 up to about 26 µM;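 note: cells exposed to compound for 48 hours before readout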); conditions: JHH-DIPG-1 glioma viability, CellTiter-Glo ATP luminescence
# [15] = measured here: epithelial PC-3E GFP cell survival
# [16] = measured here: mesenchymal TEM4-18 mCherry cell survival
# [17] = MELAS cybrid survival, CellTiter-Glo 48 h, stronger effect = higher value
# [18] = Rieske KO mouse fibroblast survival, CellTiter-Glo 72 h
# [19] = stronger effect = lower value, cell number ratio, induced over uninduced
# [20] = measured here: relative caspase fold change +Dox/-Dox
# [21] = measured here: total cells with miR-34 induction, stronger effect = lower value
# [22] = measured here: total cells without miR-34 induction
structure (smiles),measurement,setting,value
COc1ccc(CCN2CCC(Nc3nc4ccccc4n3Cc3ccc(F)cc3)CC2)cc1,red/green cell ratio (normalised),[1],1.02 (inactive)
same,normalised cell number,[1]; [15],1.09
same,normalised cell number,[1]; [16],1.11
same,remaining activity,[2],97.7% (inactive)
same,z-score,[3]; [17],-0.668 (inactive) and -0.11 (inactive)
same,z-score,[3]; [18],-1.26 and 1.21
NC(N)=NC(=O)Cc1c(Cl)cccc1Cl,red/green cell ratio (normalised),[1],0.93 (inactive)
same,normalised cell number,[1]; [15],1.04
same,normalised cell number,[1]; [16],0.96
same,remaining activity,[2],114% (inactive)
same,outcome,[4],inactive
same,z-score,[3]; [17],-0.203 (inactive) and -0.668 (inactive)
same,z-score,[3]; [18],0.336 and -1.29
Cc1nc2sccn2c(=O)c1CCN1CCC(=C(c2ccc(F)cc2)c2ccc(F)cc2)CC1,red/green cell ratio (normalised),[1],1.18 (inactive)
same,normalised cell number,[1]; [15],1.16
same,normalised cell number,[1]; [16],1.38
same,remaining activity,[2],122% (inactive)
same,fold change,[5]; [19],1.04 (inactive) and 0.919 (inactive) and 0.754 (inactive)
same,fold change,[5]; [20],0.73 and 0.904 and 7.37
same,cell count,[5]; [21],8680 and 6720 and 10000
same,cell count,[5]; [22],8330 and 7320 and 13300
same,outcome,[4],inactive
CC(=O)Nc1ccc(O)cc1,red/green cell ratio (normalised),[1],1.05 (inactive)
same,normalised cell number,[1]; [15],1.11
same,normalised cell number,[1]; [16],1.16
same,remaining activity,[2],121% (inactive)
same,outcome,[6],inactive
same,outcome,[7],inactive
same,outcome,[8],inactive
same,outcome,[9],inactive
same,fold change,[5]; [19],0.829 (inactive) and 0.996 (inactive) and 0.866 (inactive)
same,fold change,[5]; [20],0.925 and 0.621 and 1.43
same,cell count,[5]; [21],8180 and 9760 and 10200
same,cell count,[5]; [22],9870 and 9800 and 11800
same,z-score,[3]; [17],0.35 (inactive)
same,z-score,[3]; [18],-0.0609
O=C(Nc1ccc([N+](=O)[O-])cc1Cl)c1cc(Cl)ccc1O,red/green cell ratio (normalised),[1],0.66 (inactive)
same,normalised cell number,[1]; [15],0.36
same,normalised cell number,[1]; [16],0.24
same,AC50,[10],1.05 µM (active)
same,AC50,[6],935 nM (active)
same,AC50,[7],1.66 µM (active)
same,AC50,[11],1.66 µM (active)
same,AC50,[12],1.18 µM (active)
same,AC50,[13],1.18 µM (active)
same,AC50,[8],590 nM (active)
same,AC50,[14],833 nM (active)
same,IC50,[9],1.32 µM (active)
same,fold change,[5]; [19],0.851 (inactive) and 1.03 (inactive) and 1.1 (inactive)
same,fold change,[5]; [20],0.641 and 1.64 and 2.16
same,cell count,[5]; [21],1500 and 2060 and 8890
same,cell count,[5]; [22],1770 and 2000 and 8060
same,outcome,[4],active
same,z-score,[3]; [17],-1.03 (inactive)
same,z-score,[3]; [18],-0.036
Nc1c(Br)cc(Br)cc1CNC1CCC(O)CC1 (centres undefined),red/green cell ratio (normalised),[1],0.72 (inactive)
same,normalised cell number,[1]; [15],1.16
same,normalised cell number,[1]; [16],0.84
same,remaining activity,[2],105% (inactive)
same,z-score,[3]; [17],-0.0247 (inactive) and 0.738 (inactive) and 0.116 (inactive)
same,z-score,[3]; [18],-0.062 and -0.225 and -0.64
C[C@@H]1CN(c2c(F)c(N)c3c(=O)c(C(=O)O)cn(C4CC4)c3c2F)C[C@H](C)N1,red/green cell ratio (normalised),[1],0.99 (inactive)
same,normalised cell number,[1]; [15],1.12
same,normalised cell number,[1]; [16],1.11
same,outcome,[10],inactive
same,outcome,[6],inactive
same,outcome,[7],inactive
same,outcome,[11],inactive
same,outcome,[12],inactive
same,outcome,[13],inactive
same,outcome,[8],inactive
same,outcome,[14],inactive
same,outcome,[9],inactive
same,fold change,[5]; [19],0.881 (inactive)
same,fold change,[5]; [20],1.37
same,cell count,[5]; [21],9500
same,cell count,[5]; [22],10800
same,z-score,[3]; [17],-0.149 (inactive) and 0.182 (inactive)
same,z-score,[3]; [18],-0.511 and -0.3
